Measured values published in the supplement of paper PMC11732987, “Enantioselective OTUD7B fragment discovery through chemoproteomics screening and high-throughput optimisation” (Communications Chemistry, 2025).

Columns and labels:
Assay in all cases: log2 ratio of Biotin-Ahx-Ub-VS probe labelling (fragment/DMSO); higher = less target engagement (more negative = stronger competition), active = hit call of the paper (q ≤ 0.05, log2 ratio ≤ -1)
Conditions in all cases: compound concentration: 200 uM; treatment time: 3 h
USP42 = target: T1, USP42 (UniProt Q9H9J4)
T1 sequence (whole entry): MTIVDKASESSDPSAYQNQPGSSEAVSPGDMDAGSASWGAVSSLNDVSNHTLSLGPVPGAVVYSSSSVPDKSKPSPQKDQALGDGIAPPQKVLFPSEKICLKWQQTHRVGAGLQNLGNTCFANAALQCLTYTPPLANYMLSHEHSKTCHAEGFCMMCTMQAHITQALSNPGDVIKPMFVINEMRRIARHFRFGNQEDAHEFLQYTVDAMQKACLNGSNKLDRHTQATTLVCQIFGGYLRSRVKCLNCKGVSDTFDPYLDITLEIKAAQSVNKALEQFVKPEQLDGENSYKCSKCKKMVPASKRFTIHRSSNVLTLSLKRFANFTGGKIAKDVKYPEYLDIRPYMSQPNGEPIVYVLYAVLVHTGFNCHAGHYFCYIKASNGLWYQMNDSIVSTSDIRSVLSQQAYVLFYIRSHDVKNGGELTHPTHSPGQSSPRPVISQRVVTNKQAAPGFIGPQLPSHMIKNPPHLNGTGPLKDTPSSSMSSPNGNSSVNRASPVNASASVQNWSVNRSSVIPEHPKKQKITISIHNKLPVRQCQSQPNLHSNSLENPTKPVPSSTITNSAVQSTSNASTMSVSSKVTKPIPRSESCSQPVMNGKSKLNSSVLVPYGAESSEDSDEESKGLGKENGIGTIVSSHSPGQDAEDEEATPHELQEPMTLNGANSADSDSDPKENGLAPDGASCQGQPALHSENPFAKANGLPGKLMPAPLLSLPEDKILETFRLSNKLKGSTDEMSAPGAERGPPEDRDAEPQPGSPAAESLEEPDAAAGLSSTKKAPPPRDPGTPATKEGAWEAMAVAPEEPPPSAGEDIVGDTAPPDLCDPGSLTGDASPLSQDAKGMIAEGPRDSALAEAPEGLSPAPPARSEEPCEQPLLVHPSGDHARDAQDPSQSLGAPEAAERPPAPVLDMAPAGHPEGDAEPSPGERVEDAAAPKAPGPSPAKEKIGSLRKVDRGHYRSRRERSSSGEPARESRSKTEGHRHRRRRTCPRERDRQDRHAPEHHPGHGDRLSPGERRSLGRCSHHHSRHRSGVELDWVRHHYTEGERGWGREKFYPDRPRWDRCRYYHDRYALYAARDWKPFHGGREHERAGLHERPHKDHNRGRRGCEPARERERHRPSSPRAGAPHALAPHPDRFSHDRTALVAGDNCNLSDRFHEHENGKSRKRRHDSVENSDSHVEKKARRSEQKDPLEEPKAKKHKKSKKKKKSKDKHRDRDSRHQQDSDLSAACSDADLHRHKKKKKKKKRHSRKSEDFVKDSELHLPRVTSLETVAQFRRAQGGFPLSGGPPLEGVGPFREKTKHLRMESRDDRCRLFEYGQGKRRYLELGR
In short: (§1)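 HEK293T lysate (495 µg per sample, in Tris/CHAPS/IGEPAL buffer with protease inhibitors) was treated in triplicate with fragment at 200 µM or with DMSO for 3 h. It was then treated with Biotin-Ahx-Ub-VS (0.5 µM final) for 1 h. Labelled DUBs were NeutrAvidin-enriched, digested with LysC and trypsin, and run by diaPASEF LC-MS/MS. Spectronaut label-free quantities were global-median-normalised. Values are average log2 ratios fragment/DMSO by unpaired t-test, using proteins with ≥2 unique peptides.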

USP46 = USP46 (UniProt P62068)
In short: as §1

USP47 = target: T2, USP47 (UniProt Q96K76)
T2 sequence (whole entry): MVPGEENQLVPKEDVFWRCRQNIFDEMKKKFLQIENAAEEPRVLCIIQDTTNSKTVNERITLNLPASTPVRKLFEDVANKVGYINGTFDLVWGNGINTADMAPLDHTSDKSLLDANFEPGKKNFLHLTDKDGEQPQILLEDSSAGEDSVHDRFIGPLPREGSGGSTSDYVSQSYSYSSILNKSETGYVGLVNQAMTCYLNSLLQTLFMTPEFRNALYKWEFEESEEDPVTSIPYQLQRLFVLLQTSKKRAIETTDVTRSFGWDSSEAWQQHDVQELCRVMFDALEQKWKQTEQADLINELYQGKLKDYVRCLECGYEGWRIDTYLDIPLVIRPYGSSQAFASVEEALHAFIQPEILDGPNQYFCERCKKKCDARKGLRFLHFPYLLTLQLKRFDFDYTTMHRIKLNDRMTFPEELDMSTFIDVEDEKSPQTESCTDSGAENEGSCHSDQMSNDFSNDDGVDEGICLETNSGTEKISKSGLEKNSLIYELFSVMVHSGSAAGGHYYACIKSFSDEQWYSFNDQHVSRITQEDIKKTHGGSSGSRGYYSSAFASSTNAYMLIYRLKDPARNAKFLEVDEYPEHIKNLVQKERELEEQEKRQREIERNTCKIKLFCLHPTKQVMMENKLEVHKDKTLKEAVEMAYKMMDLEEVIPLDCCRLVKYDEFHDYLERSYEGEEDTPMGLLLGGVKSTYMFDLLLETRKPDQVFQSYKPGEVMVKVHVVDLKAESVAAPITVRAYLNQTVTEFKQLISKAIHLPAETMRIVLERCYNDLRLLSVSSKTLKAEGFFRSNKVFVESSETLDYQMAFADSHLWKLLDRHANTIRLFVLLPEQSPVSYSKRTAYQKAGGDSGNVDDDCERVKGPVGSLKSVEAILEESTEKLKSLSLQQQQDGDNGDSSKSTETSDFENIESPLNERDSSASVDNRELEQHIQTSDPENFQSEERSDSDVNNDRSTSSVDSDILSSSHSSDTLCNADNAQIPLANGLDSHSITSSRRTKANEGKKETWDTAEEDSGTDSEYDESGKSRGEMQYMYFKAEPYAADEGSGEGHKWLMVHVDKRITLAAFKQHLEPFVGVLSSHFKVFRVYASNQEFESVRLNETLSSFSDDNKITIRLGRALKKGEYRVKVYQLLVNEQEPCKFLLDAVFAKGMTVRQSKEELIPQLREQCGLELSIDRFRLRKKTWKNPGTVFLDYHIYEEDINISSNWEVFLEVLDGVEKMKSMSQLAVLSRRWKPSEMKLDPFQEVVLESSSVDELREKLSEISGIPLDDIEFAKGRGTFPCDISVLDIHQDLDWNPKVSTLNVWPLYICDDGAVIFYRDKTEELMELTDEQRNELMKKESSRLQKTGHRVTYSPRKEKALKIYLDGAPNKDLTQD
In short: as §1

USP48 = target: T3, USP48 (UniProt Q86UV5)
T3 sequence (whole entry): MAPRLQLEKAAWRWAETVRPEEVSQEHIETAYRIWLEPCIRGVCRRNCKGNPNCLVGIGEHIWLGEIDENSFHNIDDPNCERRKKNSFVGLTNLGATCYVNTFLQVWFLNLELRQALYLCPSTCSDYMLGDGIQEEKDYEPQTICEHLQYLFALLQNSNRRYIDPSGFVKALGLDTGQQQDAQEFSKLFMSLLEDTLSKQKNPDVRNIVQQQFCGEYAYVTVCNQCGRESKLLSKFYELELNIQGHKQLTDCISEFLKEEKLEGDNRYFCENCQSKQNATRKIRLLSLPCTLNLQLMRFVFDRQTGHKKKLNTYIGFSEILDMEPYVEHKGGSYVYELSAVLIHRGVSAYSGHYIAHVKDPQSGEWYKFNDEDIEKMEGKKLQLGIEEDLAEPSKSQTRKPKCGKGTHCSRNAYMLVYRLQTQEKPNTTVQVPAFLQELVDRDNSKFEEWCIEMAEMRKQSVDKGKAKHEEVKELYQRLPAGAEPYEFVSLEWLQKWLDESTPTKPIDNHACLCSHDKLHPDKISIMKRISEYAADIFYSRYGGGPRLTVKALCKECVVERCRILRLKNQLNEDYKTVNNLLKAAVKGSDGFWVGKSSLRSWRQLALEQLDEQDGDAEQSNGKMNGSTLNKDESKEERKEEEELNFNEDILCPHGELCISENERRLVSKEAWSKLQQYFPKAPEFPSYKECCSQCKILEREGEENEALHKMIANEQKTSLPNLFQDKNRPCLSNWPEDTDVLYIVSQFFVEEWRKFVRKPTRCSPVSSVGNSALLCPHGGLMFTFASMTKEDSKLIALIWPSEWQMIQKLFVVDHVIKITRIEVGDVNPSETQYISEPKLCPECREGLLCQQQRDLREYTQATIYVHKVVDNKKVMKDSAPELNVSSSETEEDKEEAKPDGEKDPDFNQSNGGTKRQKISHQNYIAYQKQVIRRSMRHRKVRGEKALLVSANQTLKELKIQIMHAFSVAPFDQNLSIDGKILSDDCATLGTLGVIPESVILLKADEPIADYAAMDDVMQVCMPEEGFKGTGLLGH
In short: as §1

USP5 = target: T4, USP5 (UniProt P45974)
T4 sequence (whole entry): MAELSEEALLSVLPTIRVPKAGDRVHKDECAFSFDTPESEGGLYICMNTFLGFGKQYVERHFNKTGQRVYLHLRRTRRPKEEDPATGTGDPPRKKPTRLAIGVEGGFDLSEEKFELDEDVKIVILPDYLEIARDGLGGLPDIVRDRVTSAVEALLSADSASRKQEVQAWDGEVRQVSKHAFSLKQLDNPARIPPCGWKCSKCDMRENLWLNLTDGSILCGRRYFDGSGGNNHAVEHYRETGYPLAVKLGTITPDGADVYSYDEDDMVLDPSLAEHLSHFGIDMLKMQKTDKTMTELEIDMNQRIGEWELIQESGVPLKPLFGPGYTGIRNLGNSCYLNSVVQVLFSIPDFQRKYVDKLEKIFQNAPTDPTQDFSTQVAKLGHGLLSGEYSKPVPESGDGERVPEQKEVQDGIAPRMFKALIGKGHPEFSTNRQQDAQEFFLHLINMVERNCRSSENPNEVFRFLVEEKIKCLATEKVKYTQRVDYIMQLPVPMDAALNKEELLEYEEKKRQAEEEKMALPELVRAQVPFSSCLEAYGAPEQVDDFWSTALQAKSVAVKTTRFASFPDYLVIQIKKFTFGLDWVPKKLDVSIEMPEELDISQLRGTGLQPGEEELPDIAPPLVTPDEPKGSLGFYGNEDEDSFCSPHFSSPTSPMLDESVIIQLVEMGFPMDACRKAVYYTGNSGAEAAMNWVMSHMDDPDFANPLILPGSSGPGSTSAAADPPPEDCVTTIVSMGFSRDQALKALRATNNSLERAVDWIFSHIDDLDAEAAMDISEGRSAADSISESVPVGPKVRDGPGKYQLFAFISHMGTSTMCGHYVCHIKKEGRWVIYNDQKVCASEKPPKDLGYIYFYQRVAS
In short: as §1

USP54 = USP54 (UniProt Q70EL1)
In short: as §1

USP7 = USP7 (UniProt Q93009)
In short: as §1

USP8 = target: T5, USP8 (UniProt P40818)
T5 sequence (whole entry): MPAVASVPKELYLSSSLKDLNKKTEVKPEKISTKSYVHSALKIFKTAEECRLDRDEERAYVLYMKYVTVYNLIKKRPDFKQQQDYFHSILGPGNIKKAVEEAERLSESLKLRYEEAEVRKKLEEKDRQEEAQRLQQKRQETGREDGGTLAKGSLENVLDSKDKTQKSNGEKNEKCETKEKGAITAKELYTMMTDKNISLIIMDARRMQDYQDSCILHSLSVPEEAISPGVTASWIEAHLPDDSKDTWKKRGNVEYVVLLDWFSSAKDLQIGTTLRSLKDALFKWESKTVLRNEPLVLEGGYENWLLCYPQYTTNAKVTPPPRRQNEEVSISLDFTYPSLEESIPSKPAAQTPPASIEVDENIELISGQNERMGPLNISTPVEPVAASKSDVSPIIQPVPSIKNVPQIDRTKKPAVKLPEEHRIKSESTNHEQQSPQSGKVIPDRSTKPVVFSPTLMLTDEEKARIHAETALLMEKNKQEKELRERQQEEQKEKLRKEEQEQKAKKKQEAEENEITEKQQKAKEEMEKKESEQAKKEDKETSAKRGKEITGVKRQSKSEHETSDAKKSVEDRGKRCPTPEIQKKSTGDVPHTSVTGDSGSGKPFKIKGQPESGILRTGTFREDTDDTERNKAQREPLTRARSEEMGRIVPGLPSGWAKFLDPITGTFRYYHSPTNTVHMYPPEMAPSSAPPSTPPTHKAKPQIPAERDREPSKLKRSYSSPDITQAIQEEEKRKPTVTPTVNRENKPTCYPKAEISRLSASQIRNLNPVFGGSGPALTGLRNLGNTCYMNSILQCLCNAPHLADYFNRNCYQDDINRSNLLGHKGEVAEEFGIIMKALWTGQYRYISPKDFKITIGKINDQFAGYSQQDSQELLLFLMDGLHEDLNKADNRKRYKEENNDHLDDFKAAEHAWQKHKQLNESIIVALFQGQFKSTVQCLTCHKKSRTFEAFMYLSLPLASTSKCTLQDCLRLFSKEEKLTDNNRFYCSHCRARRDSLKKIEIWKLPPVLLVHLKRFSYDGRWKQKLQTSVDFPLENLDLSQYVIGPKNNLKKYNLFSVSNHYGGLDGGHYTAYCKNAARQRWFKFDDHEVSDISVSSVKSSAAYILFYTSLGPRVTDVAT
In short: as §1

Measured: log2 ratio of Biotin-Ahx-Ub-VS probe labelling

USP7, sequence (Q93009 whole entry, looked up): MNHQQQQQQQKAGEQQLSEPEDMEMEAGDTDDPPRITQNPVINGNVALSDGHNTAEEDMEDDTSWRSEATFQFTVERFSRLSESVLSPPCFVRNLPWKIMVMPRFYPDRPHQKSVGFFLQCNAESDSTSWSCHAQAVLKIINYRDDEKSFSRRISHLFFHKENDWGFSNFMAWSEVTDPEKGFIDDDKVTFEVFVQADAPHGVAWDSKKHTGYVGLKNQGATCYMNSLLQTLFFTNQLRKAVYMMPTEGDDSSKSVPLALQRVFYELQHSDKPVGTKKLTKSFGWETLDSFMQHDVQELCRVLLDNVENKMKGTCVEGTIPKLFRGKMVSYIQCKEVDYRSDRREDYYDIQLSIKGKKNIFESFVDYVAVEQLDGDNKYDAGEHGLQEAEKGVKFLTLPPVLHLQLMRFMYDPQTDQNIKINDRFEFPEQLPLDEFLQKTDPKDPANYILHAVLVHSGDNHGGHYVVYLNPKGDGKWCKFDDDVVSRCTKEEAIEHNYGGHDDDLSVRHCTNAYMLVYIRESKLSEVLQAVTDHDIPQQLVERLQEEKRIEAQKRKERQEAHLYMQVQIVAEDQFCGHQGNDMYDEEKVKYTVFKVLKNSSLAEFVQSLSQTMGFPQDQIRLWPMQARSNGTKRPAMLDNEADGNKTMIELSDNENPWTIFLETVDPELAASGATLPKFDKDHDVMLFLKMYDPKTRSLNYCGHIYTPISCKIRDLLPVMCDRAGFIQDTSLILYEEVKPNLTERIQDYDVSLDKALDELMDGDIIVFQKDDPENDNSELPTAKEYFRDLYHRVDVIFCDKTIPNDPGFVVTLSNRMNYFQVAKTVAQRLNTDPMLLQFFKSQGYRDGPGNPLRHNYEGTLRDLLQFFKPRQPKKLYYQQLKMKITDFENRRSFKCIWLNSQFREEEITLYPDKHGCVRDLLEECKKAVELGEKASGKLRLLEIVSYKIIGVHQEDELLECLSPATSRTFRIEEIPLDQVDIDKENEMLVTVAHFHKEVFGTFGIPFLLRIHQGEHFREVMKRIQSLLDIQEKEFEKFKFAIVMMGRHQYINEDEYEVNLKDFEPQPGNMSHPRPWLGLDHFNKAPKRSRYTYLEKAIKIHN
USP46, sequence (P62068 whole entry): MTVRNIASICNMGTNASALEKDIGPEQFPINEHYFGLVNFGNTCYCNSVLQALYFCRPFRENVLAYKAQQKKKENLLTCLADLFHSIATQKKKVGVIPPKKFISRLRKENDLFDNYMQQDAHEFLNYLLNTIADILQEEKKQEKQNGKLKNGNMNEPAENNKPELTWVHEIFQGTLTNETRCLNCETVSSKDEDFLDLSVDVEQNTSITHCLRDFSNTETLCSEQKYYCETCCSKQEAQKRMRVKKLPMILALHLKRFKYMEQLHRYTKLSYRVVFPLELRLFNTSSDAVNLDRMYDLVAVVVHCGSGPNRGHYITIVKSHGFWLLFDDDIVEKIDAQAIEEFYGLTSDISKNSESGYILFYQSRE
USP54, sequence (Q70EL1 whole entry): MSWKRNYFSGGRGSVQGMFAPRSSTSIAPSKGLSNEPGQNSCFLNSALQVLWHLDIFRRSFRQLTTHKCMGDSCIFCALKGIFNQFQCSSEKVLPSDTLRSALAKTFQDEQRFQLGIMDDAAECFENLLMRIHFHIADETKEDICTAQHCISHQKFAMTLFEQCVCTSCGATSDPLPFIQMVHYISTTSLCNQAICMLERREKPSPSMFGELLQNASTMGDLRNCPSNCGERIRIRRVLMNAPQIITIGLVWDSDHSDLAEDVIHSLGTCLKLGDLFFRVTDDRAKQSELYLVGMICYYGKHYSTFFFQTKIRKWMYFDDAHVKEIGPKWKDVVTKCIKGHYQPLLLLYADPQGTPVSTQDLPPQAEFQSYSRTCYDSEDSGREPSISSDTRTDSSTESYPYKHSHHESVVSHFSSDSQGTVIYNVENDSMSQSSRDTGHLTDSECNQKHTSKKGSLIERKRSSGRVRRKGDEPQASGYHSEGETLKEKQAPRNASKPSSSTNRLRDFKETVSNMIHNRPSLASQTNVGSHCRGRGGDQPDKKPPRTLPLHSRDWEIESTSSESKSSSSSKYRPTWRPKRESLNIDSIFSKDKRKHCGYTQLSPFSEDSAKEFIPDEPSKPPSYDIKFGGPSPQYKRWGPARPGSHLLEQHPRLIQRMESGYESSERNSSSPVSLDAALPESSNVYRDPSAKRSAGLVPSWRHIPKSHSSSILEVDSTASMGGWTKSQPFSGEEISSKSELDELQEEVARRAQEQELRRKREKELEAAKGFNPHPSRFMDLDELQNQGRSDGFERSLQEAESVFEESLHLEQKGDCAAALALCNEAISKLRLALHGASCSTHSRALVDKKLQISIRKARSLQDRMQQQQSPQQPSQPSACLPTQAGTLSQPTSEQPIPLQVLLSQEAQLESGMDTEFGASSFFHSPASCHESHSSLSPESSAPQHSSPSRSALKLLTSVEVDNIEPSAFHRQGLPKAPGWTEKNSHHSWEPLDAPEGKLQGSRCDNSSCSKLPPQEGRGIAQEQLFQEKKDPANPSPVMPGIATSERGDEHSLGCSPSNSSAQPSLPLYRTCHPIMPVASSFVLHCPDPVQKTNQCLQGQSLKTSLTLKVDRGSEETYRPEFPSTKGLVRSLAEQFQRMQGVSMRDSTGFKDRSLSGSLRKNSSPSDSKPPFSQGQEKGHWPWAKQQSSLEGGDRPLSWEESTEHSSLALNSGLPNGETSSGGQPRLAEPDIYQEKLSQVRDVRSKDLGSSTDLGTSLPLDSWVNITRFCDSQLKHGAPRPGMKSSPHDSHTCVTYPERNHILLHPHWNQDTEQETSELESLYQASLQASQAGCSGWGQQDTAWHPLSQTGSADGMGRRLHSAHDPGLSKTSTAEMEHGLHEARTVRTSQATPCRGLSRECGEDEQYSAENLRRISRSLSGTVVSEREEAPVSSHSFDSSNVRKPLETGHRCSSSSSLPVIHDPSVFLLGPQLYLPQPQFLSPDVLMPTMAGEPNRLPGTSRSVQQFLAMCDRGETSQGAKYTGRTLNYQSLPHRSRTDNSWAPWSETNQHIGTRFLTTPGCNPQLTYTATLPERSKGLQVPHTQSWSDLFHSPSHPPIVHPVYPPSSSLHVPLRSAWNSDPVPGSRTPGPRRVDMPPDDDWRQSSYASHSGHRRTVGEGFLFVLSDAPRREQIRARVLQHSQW

Cc1ccc(CN(C)C(=O)CCl)o1
inactive: USP42 0.191 | USP46 -0.175 | USP47 0.0147 | USP48 -0.264 | USP5 0.245 | USP54 0.355 | USP7 -0.538 | USP8 -0.199
